Screening results from PubChem BioAssay.
Sampled rows, rich in hits. Any-hit rate of the full collection: about 1.3%.
Bcl-xL primary – inhibitors of human Bcl-xL, primary screen, biochemical, fluorescence polarization, HTS; Bcl-2-like protein 1 (Homo sapiens), Q07817; GST-Bcl-xL / FITC-Bim BH3 peptide fluorescence polarization; inhibition, % at 10.9 µM; 320,000 tested, 0.7% active; AID 2129, 2009;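 active means inhibition above the mean of all tested compounds plus 3 SD, cutoff set per campaign, cut at about 30% in these data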;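 further: inhibitors lower millipolarization by displacing the labeled peptide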
Target sequence (Q07817 whole entry, looked up): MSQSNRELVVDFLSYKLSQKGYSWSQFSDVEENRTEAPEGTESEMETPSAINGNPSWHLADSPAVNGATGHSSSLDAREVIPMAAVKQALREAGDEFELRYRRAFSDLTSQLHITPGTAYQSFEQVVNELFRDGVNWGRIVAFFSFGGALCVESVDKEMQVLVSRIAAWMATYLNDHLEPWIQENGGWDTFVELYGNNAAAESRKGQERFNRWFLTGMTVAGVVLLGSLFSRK
MEX-5 binding – MEX-5 zinc finger RNA-binding disruptors – biochemical, C. elegans, fluorescence polarization, MLPCN library, primary screen | Zinc finger protein mex-5 (Caenorhabditis elegans), Q9XUB2 | MEX-5/FITC-TCR2 RNA binding; hits give low values | activity score (negative = inhibition of binding), % at 10 µM | 300,000 tested, 0.38% active | AID 1832, 2009;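 active means inhibition past about -25% in most replicates, and total fluorescence under double the plate's negative control median, limit read from the data; inconclusive means replicates evenly split on the limit, or fluorescence at least double controls; inactive means too little inhibition in most replicates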
GLD-1 RNA inh – GLD-1/TGE RNA complex disruptors, primary screen, biochemical, fluorescence polarization; AID 2280, 2010; inhibition, % at 5.96 µM; purified GLD-1 + fluorescein TGE RNA; Female germline-specific tumor suppressor gld-1 (Caenorhabditis elegans), Q17339; 320,000 tested, 0.44% active;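 active means percent inhibition above a per-plate cutoff, the plate mean of test compounds plus 3 SD, cut at about 30% in these data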
eLon inh – inhibitors of E. coli Lon protease, primary screen, biochemical, fluorescence polarization; inhibition, % at 7.94 µM; P0A9M0; AID 602123, 2011; purified E. coli Lon protease; 360,000 tested, 0.42% active; in the data active means inhibition above about 13%, passing the limit was not always enough
EBV gp42 inh – Epstein-Barr virus gp42 inhibitors, primary screen, biochemical, uHTS, fluorescence polarization. inhibition, % (tested at 21.74 µM). 220,000 tested, 0.42% active. Glycoprotein 42 (Epstein-Barr virus (strain AG876)), Q1HVG2. AID 1085, 2008. Fluorescence polarization binding assay, mP read-out; in the data active means inhibition above about 50%
Target sequence (Q1HVG2 whole entry, looked up): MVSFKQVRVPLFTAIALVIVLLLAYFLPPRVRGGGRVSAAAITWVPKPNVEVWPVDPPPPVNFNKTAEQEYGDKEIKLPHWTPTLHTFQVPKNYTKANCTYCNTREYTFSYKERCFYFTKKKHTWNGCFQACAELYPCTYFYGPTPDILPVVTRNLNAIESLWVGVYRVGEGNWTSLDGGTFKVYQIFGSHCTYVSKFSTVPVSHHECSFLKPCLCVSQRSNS
Hits are given with their value; i = inactive; ? = inconclusive; nt = no result shown.

SMILES	Bcl-xL primary	MEX-5 binding	GLD-1 RNA inh	eLon inh	EBV gp42 inh
COC(=O)c1ccc(C2Nc3ccc(/C(C)=N/NC(=O)C(OC)c4ccccc4)cc3C3C=CCC32)cc1 (configuration not stated)	33.9	i	i	i	nt
Nc1cc2c3ccccc3ccc2c2ccccc12	nt	nt	nt	i	nt
O=C1C2C3CCC(CC3)C2C(=O)N1c1ccccc1 (configuration not stated)	i	i	i	i	nt
CN(C)c1ccc(/C=C/c2cccc[n+]2[O-])cc1	31	i	i	i	i
O=C(CCN1C(=O)[C@@H]2Cc3ccccc3CN2C1=O)N[C@@H](C(=O)O)c1ccccc1	i	i	i	i	nt
COC(=O)CCCC1=CC2=CC(=O)C(C)(OC(=O)c3ccco3)C(=O)C2=CO1 (configuration not stated)	67	-42	73	nt	nt
O=C(CSc1nc(-c2ccccc2Cl)ns1)NCc1ccco1	i	i	i	i	i
COc1cccc(C2c3c(oc4ccccc4c3=O)C(=O)N2Cc2ccco2)c1 (configuration not stated)	i	-48	i	i	nt
O=C(c1cccc(N2C(=O)c3ccccc3C2=O)c1)N1CCCCCC1	i	i	i	i	i
CCOC(=O)[C@H]1[C@H]2COc3ccc(C)cc3[C@@H]2N2C(=O)CN(Cc3ccc(Cl)cc3)C(=O)[C@@]12C	i	nt	i	i	nt
Cc1ccc(S(=O)(=O)N2CCOCC2)cc1C(=O)O	i	i	i	i	i
Cc1ccc(CNc2ccc3c(c2)OCO3)c(C)c1	127.1	i	i	nt	i
COc1cccc(N=Cc2c(O)n(-c3cccc(C)n3)c(=O)c3ccccc23)c1	i	i	i	i	i
Cc1ccc(/C=C2\Oc3c(ccc(O)c3CN3CCN(C)CC3)C2=O)cc1	46	?	i	i	i
CCOC(=O)c1cc2c(=O)n3ccccc3nc2n(C(C)C)c1=NC(=O)c1ccncc1	i	-32	i	i	i
O=C(c1ccccc1)c1ccc(O)cc1O	133.8	?	79.4	i	67.5
CN(CCOc1ccc(Cl)cc1)C(=O)CN1C(=O)NC2(CCCCC2)C1=O	i	i	i	i	nt
O=C1CCCC2=C1C(c1ccc(Br)cc1)c1c([nH]c(=S)[nH]c1=O)N2 (configuration not stated)	34	i	i	i	i
O=C(NCc1ccc2c(c1)OCO2)c1ccc(S(=O)(=O)N2CCOCC2)cc1	i	i	i	i	i
N#Cc1cc(-c2ccccc2)nn1-c1ccccc1	45.1	i	i	i	i
CCN(CC(=O)NCc1ccc(Cl)cc1)C(=O)COc1ccc(Cl)cc1Br	i	i	i	i	nt
Oc1ccc(/C=N/NC(=S)Nc2cccnc2)cc1O	i	-45.5	i	i	i
Cc1cc(C=C2C(=O)c3ccccc3C2=O)c(C)n1-c1ccccc1	i	i	i	i	57
NC(=O)C1CCCN(C(=O)c2cccc(S(=O)(=O)N3CCCCCC3)c2)C1 (configuration not stated)	i	nt	i	i	nt
S=C(Nc1ccc2nc(-c3ccccn3)c(-c3ccccn3)nc2c1)N1CCCCC1	nt	nt	nt	i	55
SMILES	Bcl-xL primary	MEX-5 binding	GLD-1 RNA inh	eLon inh	EBV gp42 inh
O=C(CNC(=O)c1ccncc1)N/N=C/c1ccccc1[N+](=O)[O-]	i	i	i	i	i
CCCCC1=CC2=CC(=O)C(C)(OC(=O)c3ccc(Cl)nc3)C(=O)C2=CO1 (configuration not stated)	52	-29	68	nt	nt
O=c1nc2s/c(=C\c3ccc(-c4ccccc4[N+](=O)[O-])o3)c(=O)n2nc1-c1ccccc1	nt	i	nt	i	175.7
O=C1/C(=N\S(=O)(=O)c2cccs2)C([n+]2ccc(CCCc3ccccc3)cc2)=C([O-])c2ccccc21	i	-40	i	i	i
CCOC1(OCC)N=C(N)C2(C#N)C(c3ccc(NC(C)=O)cc3)C12C#N (configuration not stated)	i	-27	i	i	i
COc1ccc(C(NC(=O)C2CCN(CCOc3ccc(Cl)cc3Cl)CC2)c2cccs2)cc1 (configuration not stated)	nt	nt	nt	i	nt
COc1ccc2nc(N3C(=O)CNC3=S)sc2c1	i	i	i	i	i
O=Cc1c(Cl)nc2ccccn2c1=O	56.1	i	i	i	i
CCOc1ccc(C2OC34CCCCC3C(C#N)(C#N)C2(C#N)C(=N)O4)cc1OC (configuration not stated)	143	-29	130	34	i
COC(=O)CN1C(=S)N(c2ccc(OC)cc2)C(=O)/C1=C/c1ccc(N2CCOCC2)cc1	i	i	i	i	75.1
COc1ccc(N2CCN(c3cncc(C)n3)CC2)cc1	nt	nt	nt	i	nt
Cc1ccc(CSC2=Nc3ccccc3C3=NC(CCC(=O)NCc4ccco4)C(=O)N23)cc1 (configuration not stated)	i	i	i	i	i
CCN1C(=O)C(=O)N(CC(=O)NC(C)CCc2ccccc2)C1=O (configuration not stated)	i	nt	i	i	nt
Cc1[nH]c2ccccc2c1C(=O)C(=O)NC1CC(=O)N(c2ccc(F)cc2)C1 (configuration not stated)	i	i	i	i	nt
Cc1cccc(NC(=O)CCS(=O)(=O)c2ccc3c(c2)NC(=O)CS3)n1	31	i	i	i	nt
O=C(c1cccs1)[C@@H]1[C@@H]2C(=O)N(Cc3ccc4c(c3)OCO4)C(=O)[C@@H]2C2c3ccccc3C=CN21 (some centres not stated)	48	i	39	nt	i
Cc1ccc(S(=O)(=O)NC(=O)c2cc(C)n(-c3ccc(N(C)C)cc3)c2C)cc1	i	i	i	i	i
COc1ccc(NC(=O)CN(c2ccc(F)cc2)S(=O)(=O)c2ccccc2)c(OC)c1	i	i	i	i	nt
COc1cc(OC)nc(Oc2cccc(Cl)c2C)n1	i	i	i	i	nt
O=C1Cc2cc([N+](=O)[O-])ccc2N1c1c(Cl)cccc1Cl	i	i	i	i	nt
O=C1c2ccccc2S(=O)(=O)c2cc(N3CCc4ccccc4C3)ccc21	39	i	i	nt	nt
C=CCn1c(O)c(CN2CCN(Cc3ccccc3)CC2)c(C)c(C#N)c1=O	i	i	i	i	i
COc1ccc(NC(=O)COC(=O)CCc2ccc(S(=O)(=O)N3CCOCC3)cc2)c(OC)c1	nt	nt	i	i	nt
CCCCC(=O)N(C)c1c(CC)nc2c(OCC(=O)c3ccc(F)cc3)cccn12	nt	nt	nt	i	nt
CCN(CC)c1ccc2cc(S(=O)(=O)c3ccc(Cl)cc3)c(=O)oc2c1	i	i	i	i	159.2
CC1C(=O)N(Cc2cn(CCC3OCCCO3)nn2)CCS(=O)(=O)N1Cc1ccc(-c2ccc(Cl)c(Cl)c2)cc1 (configuration not stated)	nt	nt	nt	i	nt
